The text below walks through data of PubChem BioAssay (NCI).

The panel holds about 83,000 compounds, 20% with a hit somewhere; the sample as a whole holds those more often.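 Plates (96-well) were seeded with cells, treated with compound at one concentration, and incubated for 48 hours before percent growth was determined.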 Active and inactive are the calls of the source. Rule for the calls: active = growth percent below 10; inactive = the rest.

The first assay concerns HCT-116 colon. The assay can be described thus: NCI-60 one-dose screen, 48 h (100 = growth as untreated, 0 = no growth, -100 = all killed). The settings on record: 10 µM unless noted.
For the molecule `O=C(CC(CC(=O)c1ccccc1)c1ccccn1)c1ccccc1`, the growth is 94% (inactive).

With `Cc1ccc(C2CCCCC2)cc1Br`, the growth is 105% (inactive).

Consider `C/C(=N\Nc1ccc([N+](=O)[O-])cc1[N+](=O)[O-])c1ccc(Br)cc1`, for which the growth is 102% (inactive).

On to `C/C(=N\N=C(/C)c1cccc([N+](=O)[O-])c1)c1cccc([N+](=O)[O-])c1`, for which the growth is 89.8% (inactive).

For `CCCCCC(=O)OCCC1CCCCC1`, the growth was 89.8% (inactive).

Take `O=C(Nc1cccc(Cl)c1)c1ccc(Cl)cc1Cl`: the growth is 89% (inactive).

As to `CC(C)C1CCC(C)C(O)C1` (stereo not drawn), the growth was 111% (inactive).

As to `O=C(O)c1ccc([N+](=O)[O-])cc1S(=O)(=O)O`, the growth was 95.6% (inactive).

Consider `CSc1nc2[nH]ncc2c(=O)[nH]1`, for which the growth was 98.1% (inactive).

With `CCN(C(=O)Nc1ccccc1Cl)c1ccccc1`, the growth is 112% (inactive).

For `C=C(C)COc1ccc(C(C)(C)C)cc1`, the growth is 96% (inactive).

Regarding `C1C[S+]2CC[S+]1CC2`, the growth is 104% (inactive).

Turning to `Oc1ccc(CCC2CCNc3ccccc32)cc1` (stereo not drawn), the growth is 89.3% (inactive).

With `CC(CC(CCC(=O)O)(c1ccccc1)c1ccccc1)N(C)C` (stereo not drawn), the growth was 97.2% (inactive).

Consider `CCCNS(=O)(=O)c1ccc(Cl)cc1`, for which the growth is 103% (inactive).

The next assay deals with HCC-2998 colon. The assay is described as above. The settings on record: 10 µM unless noted.
Regarding `CC(C)C(C)(C)C(=O)C(C)(C)C(C)(C)C`, the growth is 104% (inactive).

As to `Cc1[nH]nc(C(N)=O)c1[N+](=O)[O-]`, the growth is 106% (inactive).

With `C/C(=N\O)c1ccccn1`, the growth was 109% (inactive).

Regarding `NC(=O)NCCO`, the growth was 102% (inactive).

Turning to `O=S1(=O)c2ccccc2Oc2ccccc21`, the growth is 106% (inactive).

For the molecule `CCN(C(C)=O)c1ccc([N+](=O)[O-])cc1`, the growth was 97.8% (inactive).

For the molecule `CC(C)C(=O)OCCOc1ccc(C(C)(C)C)cc1`, the growth was 111% (inactive).

`O=C(Oc1ccccc1Cl)c1ccc(Cl)cc1Cl`: the growth is 102% (inactive).

With `CC(=O)NC(O)C(Cl)Cl` (stereo not drawn), the growth is 98.4% (inactive).

`Ic1cccs1`: the growth was 108% (inactive).

Consider `N#CC1(O)CCCCC1`, for which the growth was 93.3% (inactive).

Turning to `COC(=O)c1cccc([N+](=O)[O-])c1`, the growth is 99.7% (inactive).

In the case of `COC1OC(C(O)C(O)CO)C(O)C(O)C1O` (stereo not drawn), the growth was 107% (inactive).

Take `COc1cccc(C(=O)O)c1OC`: the growth was 98.6% (inactive).

With `CC(=O)Oc1c(Cl)cccc1-c1ccccc1`, the growth was 102% (inactive).

Regarding `OCCc1ccc(Cl)cc1`, the growth was 110% (inactive).

In the case of `CC(C)(N)CO[C@H]1C[C@H]2CC[C@@]1(C)C2(C)C`, the growth is 102% (inactive).

In the case of `O=C(NCc1ccccc1)c1cccc([N+](=O)[O-])c1`, the growth is 108% (inactive).

As to `NNc1ncnc2c1ncn2C1OC(CO)C(O)C1O` (stereo not drawn), the growth was 48.9% (inactive).

`CCOC(C=O)OCC`: the growth was 99.1% (inactive).

As to `C=CCS(C)(=O)=O`, the growth is 108% (inactive).

Regarding `O=C(CC(CC(=O)c1ccccc1)c1ccccn1)c1ccccc1`, the growth was 97% (inactive).

In the case of `Cc1ccc(C2CCCCC2)cc1Br`, the growth was 105% (inactive).

For the molecule `C/C(=N\Nc1ccc([N+](=O)[O-])cc1[N+](=O)[O-])c1ccc(Br)cc1`, the growth is 99.4% (inactive).

As to `C/C(=N\N=C(/C)c1cccc([N+](=O)[O-])c1)c1cccc([N+](=O)[O-])c1`, the growth was 98% (inactive).

`CCCCCC(=O)OCCC1CCCCC1`: the growth is 99.1% (inactive).

Take `O=C(Nc1cccc(Cl)c1)c1ccc(Cl)cc1Cl`: the growth was 106% (inactive).

For the molecule `CC(C)C1CCC(C)C(O)C1` (stereo not drawn), the growth was 109% (inactive).

As to `O=C(O)c1ccc([N+](=O)[O-])cc1S(=O)(=O)O`, the growth was 97.8% (inactive).

Turning to `CSc1nc2[nH]ncc2c(=O)[nH]1`, the growth was 108% (inactive).

For the molecule `CCN(C(=O)Nc1ccccc1Cl)c1ccccc1`, the growth was 111% (inactive).

Regarding `C1C[S+]2CC[S+]1CC2`, the growth is 105% (inactive).

Take `Oc1ccc(CCC2CCNc3ccccc32)cc1` (stereo not drawn): the growth is 102% (inactive).

As to `CC(CC(CCC(=O)O)(c1ccccc1)c1ccccc1)N(C)C` (stereo not drawn), the growth is 106% (inactive).

In the case of `CCCNS(=O)(=O)c1ccc(Cl)cc1`, the growth was 98.9% (inactive).

A further assay has as its system KM12 colon. The assay is described as above. The settings on record: 10 µM unless noted.
Turning to `CC(C)C(C)(C)C(=O)C(C)(C)C(C)(C)C`, the growth was 107% (inactive).

Regarding `Cc1[nH]nc(C(N)=O)c1[N+](=O)[O-]`, the growth is 103% (inactive).

As to `CCC(C)c1c(N)n(S(=O)(=O)c2ccc(C)cc2)oc1=O` (stereo not drawn), the growth was 104% (inactive).

As for `C/C(=N\O)c1ccccn1`, the growth is 93.8% (inactive).

On to `NC(=O)NCCO`, for which the growth is 101% (inactive).

As to `O=S1(=O)c2ccccc2Oc2ccccc21`, the growth is 109% (inactive).

Take `CCN(C(C)=O)c1ccc([N+](=O)[O-])cc1`: the growth is 103% (inactive).

As to `CC(C)C(=O)OCCOc1ccc(C(C)(C)C)cc1`, the growth is 93.3% (inactive).

As for `O=C(Oc1ccccc1Cl)c1ccc(Cl)cc1Cl`, the growth was 87.4% (inactive).

`CC(=O)NC(O)C(Cl)Cl` (stereo not drawn): the growth is 103% (inactive).

In the case of `NNc1ncccn1`, the growth is 101% (inactive).

Take `Ic1cccs1`: the growth was 103% (inactive).

In the case of `N#CC1(O)CCCCC1`, the growth was 102% (inactive).

For `COC(=O)c1cccc([N+](=O)[O-])c1`, the growth was 103% (inactive).

Turning to `COC1OC(C(O)C(O)CO)C(O)C(O)C1O` (stereo not drawn), the growth was 106% (inactive).

`COc1cccc(C(=O)O)c1OC`: the growth was 101% (inactive).

As to `CC(=O)Oc1c(Cl)cccc1-c1ccccc1`, the growth was 104% (inactive).

`OCCc1ccc(Cl)cc1`: the growth was 88.9% (inactive).

As for `CC(C)(N)CO[C@H]1C[C@H]2CC[C@@]1(C)C2(C)C`, the growth was 94.1% (inactive).

Turning to `O=C(NCc1ccccc1)c1cccc([N+](=O)[O-])c1`, the growth was 85% (inactive).

In the case of `NNc1ncnc2c1ncn2C1OC(CO)C(O)C1O` (stereo not drawn), the growth is 28.5% (inactive).

Consider `CCOC(C=O)OCC`, for which the growth is 104% (inactive).

As for `C=CCS(C)(=O)=O`, the growth was 88.3% (inactive).

Turning to `O=C(CC(CC(=O)c1ccccc1)c1ccccn1)c1ccccc1`, the growth is 102% (inactive).

Consider `Cc1ccc(C2CCCCC2)cc1Br`, for which the growth was 94.3% (inactive).

On to `C/C(=N\Nc1ccc([N+](=O)[O-])cc1[N+](=O)[O-])c1ccc(Br)cc1`, for which the growth is 93.3% (inactive).

Regarding `C/C(=N\N=C(/C)c1cccc([N+](=O)[O-])c1)c1cccc([N+](=O)[O-])c1`, the growth is 97.9% (inactive).

Turning to `CCCCCC(=O)OCCC1CCCCC1`, the growth is 101% (inactive).

For the molecule `O=C(Nc1cccc(Cl)c1)c1ccc(Cl)cc1Cl`, the growth was 85.1% (inactive).

For the molecule `CC(C)C1CCC(C)C(O)C1` (stereo not drawn), the growth was 97.3% (inactive).

Turning to `O=C(O)c1ccc([N+](=O)[O-])cc1S(=O)(=O)O`, the growth was 104% (inactive).

`CSc1nc2[nH]ncc2c(=O)[nH]1`: the growth was 99.9% (inactive).

In the case of `CCN(C(=O)Nc1ccccc1Cl)c1ccccc1`, the growth is 105% (inactive).

Regarding `C=C(C)COc1ccc(C(C)(C)C)cc1`, the growth was 103% (inactive).

Take `C1C[S+]2CC[S+]1CC2`: the growth is 106% (inactive).

Turning to `Oc1ccc(CCC2CCNc3ccccc32)cc1` (stereo not drawn), the growth is 88.4% (inactive).

Take `CC(CC(CCC(=O)O)(c1ccccc1)c1ccccc1)N(C)C` (stereo not drawn): the growth is 109% (inactive).

As to `CCCNS(=O)(=O)c1ccc(Cl)cc1`, the growth was 99.6% (inactive).
